# Measured values: PubChem BioAssay (NCATS)
# Inconclusive results are not listed. Entries that show only a call come without a potency. Activity calls are given as the source filed them. Calls come from the whole dose curve; as a rule, active = well fitted cell-killing curve with a large enough effect; inconclusive = small, poorly fitted or top-dose-only effect; inactive = flat fitted curve, though single readings scatter.
# Assay: HepG2 cells viability qHTS for Zika virus inhibitors (AID 1347168)
# Details: Zika counter-screen; series mostly up to 45.9 µM
# From the text: Avindra Nath, Ph.D., National Institute of Neurological Disorders and Stroke (NINDS), Bethesda, MD
# Radhakrishnan Padmanabhan, Ph.D., Georgetown University (GU), Washington D.C.
# Zika Virus causes congenital defects, including microcephaly and is associated with Guillain-Barre syndrome, eningoencephalitis and myelitis in infected adult. […] Using a target-based approach, we hope to establish a screening paradigm to uncover novel, cell-active NS2B-NS3 protease (Zika Virus) specific inhibitors from NCATS' collection of small molecules using qHTS.
# Four assay panel was created to identify potential Zika Virus inhibitors. Namely, (1) GU unlinked NS2B-NS3 AMC tagged protease qHTS, (2) GU unlinked NS2B-NS3 Rhodamine tagged protease qHTS, (3) NINDS linked NS2B-NS3 AMC tagged protease qHTS, (4) NINDS linked NS2B-NS3 Rhodamine tagged protease qHTS. Identified inhibitors were screened against the Vero and HepG2 cell viability assays using CellTiter Glo to exclude cytotoxic compounds.
# Early Translation Branch (ETB)
# National Center for Advancing Translational Sciences (NCATS), Rockville, MD
# National Institute of Health (NIH), Bethesda, Maryland
# Vero and HepG2 Cell Viability Assay:
# Vero and HepG2 cell cytotoxicity were determined using a luminescent readout with CellTiter Glo reagent (Promega, Madison, WI), which is based on measuring the ATP content within cells. Briefly, 4 microL of Vero or HepG2 cells at 2.5 x 10^5 cells/mL in DMEM containing 4% FBS were dispensed into 1536-well solid bottom tissue treated white plate using a Multidrop Combi dispenser (Thermo Scientific). Plates were incubated at 37 degrees C, 95% humidity, and 5% CO2 overnight to allow for cell attachment. Compounds were dissolved in DMSO at different concentrations and transferred via pintool (Wako Automation), for a final concentration of 0.029 µM - 57 microM. Plates were again incubated for 24 to 48 hours, followed by a 2 microL addition of CellTiter Glo. Finally, plates were incubated for 30 minutes at 37 degrees C and 5% CO2 before being read on a ViewLux (Perkin Elmer) for luminescence.
# Potency is the fitted concentration of half-maximal effect.
row,Compound,Potency
1,CNC1CCCN(c2c(F)cc3c(=O)c(C(=O)O)cn(C4CC4)c3c2OC)C1 (stereo unspecified),inactive
2,COC(=O)Nc1nc2ccc(C(=O)c3ccccc3)cc2[nH]1,inactive
3,CCn1cc(C(=O)O)c(=O)c2cc(F)c(N3CCNCC3)cc21,inactive
4,CCCc1nc(C)c2c(=O)[nH]c(-c3cc(S(=O)(=O)N4CCN(CC)CC4)ccc3OCC)nn12,inactive
5,Nc1nc(N)c2nc(CNc3ccc(C(=O)NC(CCC(=O)O)C(=O)O)cc3)cnc2n1 (stereo unspecified),inactive
6,O=C(O)c1cn(C2CC2)c2cc(N3CCNCC3)c(F)cc2c1=O,inactive
7,O=C(O)c1ccc(-n2nc(-c3ccccc3O)nc2-c2ccccc2O)cc1,inactive
8,COc1c(N2CCNC(C)C2)c(F)cc2c(=O)c(C(=O)O)cn(C3CC3)c12 (stereo unspecified),inactive
9,OCc1ccc(-c2nn(Cc3ccccc3)c3ccccc23)o1,11.7 µM (active)
10,CNC(=O)c1cc(Oc2ccc(NC(=O)Nc3ccc(Cl)c(C(F)(F)F)c3)cc2)ccn1,33.9 µM (active)
11,Nc1nc(=S)c2[nH]cnc2[nH]1,inactive
